The entries come from a sample that favours hits as a whole.
HT1080 IDH1KD tx: HT-1080 IDH1 knockdown cell toxicity (counter line); 360,000 compounds, 2% hits; HT-1080 IDH1 knockdown viability, ATP luminescence, 48 h; AID 686971; Potency, µM (top dose mostly 46.1 µM), without a hit: at the highest dose activity, negative = toxicity, actives largely listed as cytotoxic;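 also: potency is read from the fitted curve at half-maximal effect; 0% = DMSO wells and -100% = cell-free medium wells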
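Using the IDH1-knockdown HT-1080 line run in the same batch and compound series as the NT line, viability after 48 h at 37 °C was determined by CellTiter-Glo luminescence and expressed as % activity.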
ALOX12 inh: ALOX12 (human) lipoxygenase inhibition | Potency, µM (titrated, usually from 108 µM), for inactives: at the highest dose activity change, negative = inhibition, actives largely listed as inhibitors | 580,000 compounds, 1.1% hits | AID 1671190 | purified 12hLO, xylenol orange hydroperoxide absorbance; also: potency is read from the fitted curve at half-maximal effect
Target sequence (P18054 whole entry, looked up): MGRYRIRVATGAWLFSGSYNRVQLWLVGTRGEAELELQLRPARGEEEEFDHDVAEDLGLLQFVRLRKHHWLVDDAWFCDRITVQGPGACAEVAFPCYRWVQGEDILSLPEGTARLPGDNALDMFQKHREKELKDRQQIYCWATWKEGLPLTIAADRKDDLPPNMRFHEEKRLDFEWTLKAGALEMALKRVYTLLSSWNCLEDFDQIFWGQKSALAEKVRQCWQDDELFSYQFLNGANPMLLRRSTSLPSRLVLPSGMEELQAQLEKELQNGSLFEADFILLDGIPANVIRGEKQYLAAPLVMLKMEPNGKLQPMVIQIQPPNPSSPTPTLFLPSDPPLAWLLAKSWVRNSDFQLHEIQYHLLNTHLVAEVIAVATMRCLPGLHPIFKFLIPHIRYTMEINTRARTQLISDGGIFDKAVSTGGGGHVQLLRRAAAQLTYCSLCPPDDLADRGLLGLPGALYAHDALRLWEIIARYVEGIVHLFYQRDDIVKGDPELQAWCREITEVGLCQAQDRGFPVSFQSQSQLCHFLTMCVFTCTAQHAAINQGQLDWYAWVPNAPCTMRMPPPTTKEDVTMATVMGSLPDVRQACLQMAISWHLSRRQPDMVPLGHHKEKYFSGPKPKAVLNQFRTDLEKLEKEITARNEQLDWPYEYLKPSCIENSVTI
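Purified human 12hLO (150 nM final) in 25 mM Hepes, 0.01% Triton X-100, pH 7.0 was preincubated 15 min at room temperature with compound. Then 40 uM arachidonic acid was added, 30 min. Hydroperoxide was read by Fe-XO absorbance ratio 573/405 nm.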
TDP1 cell noCPT: qHTS for Inhibitors of human tyrosyl-DNA phosphodiesterase 1 (TDP1): qHTS in cells in absence of CPT. DT40 Tdp1-/- hTDP1 cells, no CPT, ATP luminescence, 48 h. Potency, µM (titrated, usually from 46.2 µM), for inactives: at the top dose activity change, negative = growth inhibition, usual class: inhibitors. 420,000 compounds, 15% hits. AID 686978, 2013; also: potency is read from the fitted curve at half-maximal effect; nearly all actives have a fitted effect of over 55% in size
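A cellular qHTS used chicken DT40 cells lacking endogenous Tdp1 but carrying stably transfected human TDP1. Compounds were applied without camptothecin, and cell growth kinetics were judged by ATP-dependent luminescence after ≥48 hr.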
TDP1 cell CPT: growth inhibition of DT40 Tdp1-/-;hTDP1 cells with camptothecin (screen for TDP1 inhibitors) | chicken DT40 Tdp1-/-;hTDP1 cells + 20 nM CPT, ATP luminescence, 48 h | Potency, µM (series often up to 46.2 µM), inactives show at the highest dose activity change, negative = growth inhibition, actives largely listed as inhibitors | 420,000 compounds, 12% hits | AID 686979; also: potency is read from the fitted curve at half-maximal effect; nearly all actives have a fitted effect of over 55% in size
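Chicken DT40 Tdp1-/- cells complemented with human TDP1, 400 cells/well, exposed to compounds plus 20 nM camptothecin for at least 48 h at 37 C; viability read as ATP content by CellTiter-Glo luminescence.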
HT1080NT lethal: kills 2HG-producing HT-1080-NT fibrosarcoma cells | HT-1080-NT fibrosarcoma viability, CellTiter-Glo ATP luminescence, 48 h | Potency, µM (doses to about 46.1 µM), for the others: top-dose activity, negative = less viability, actives largely listed as cytotoxic | 360,000 compounds, 1.6% hits | AID 686970;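 also: NT is the 2HG producing partner of a matched IDH1 knockdown line; potency is read from the fitted curve at half-maximal effect; 0% = DMSO-treated cells and -100% = media-only wells without cells; nearly all actives have a fitted effect of over 55% in size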
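HT-1080-NT; 750 cells/well; 5% FBS RPMI; 48 h compound, 37 degrees C; CellTiter-Glo luminescence; curve fitting and curve-class assignment.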
IL-1B inflam inh: inflammasome signaling inhibition, IL-1 beta readout | THP-1 LPS/ATP IL-1B secretion, AlphaLISA, 16 h; active compounds read low | activity change, % at 57.5 µM | 360,000 compounds, 4.7% hits | AID 743279; in the data active = activity change below about -50%; inconclusive = mostly about -30% to -49%
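Secreted IL-1B measured by AlphaLISA bead assay after 16 h compound exposure of THP-1 cells; compounds (final up to 57.5 uM) added 1 h before LPS (250 ng/mL) and ATP (1.25 mM) stimulation; lower signal means less secretion.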
The depositor's hits bear a star; ? = inconclusive; · = no result shown; [ ] = remark or other dose. Unless noted, calls follow the shape of the dose curve; as a rule, active = well fitted curve in the direction sought with a large enough effect; inconclusive = small, poorly fitted or top-dose-only effect, or another doubt; inactive = no such curve, though single readings can be large; an effect the other way counts as inactive or inconclusive. Unless noted, % is scaled to controls: 0 for no effect and ±100 for the full control effect.

SMILES	HT1080 IDH1KD tx	ALOX12 inh	TDP1 cell noCPT	TDP1 cell CPT	HT1080NT lethal	IL-1B inflam inh
O=C(O)Cn1ccc2cc(OCCc3cccc(-c4cccc(F)c4)c3)cnc21	·	50µM*	·	·	·	·
O=C(CC(C(=O)O)P(=O)(c1ccccc1)c1ccccc1)c1ccccc1 (stereo not given)	13%	0%	0%	-19%	2%	-50*
CC(C(=O)NC(C)(C)C)n1c(C(c2ccccc2)c2ccccc2)nc2ccccc21 (stereo not given)	?	3%	?	?	-29%	-2
CCN(CCOc1ccc(C)cc1)C(=O)c1c(O)cccc1O	·	0%	·	·	·	·
COCC(=O)N1CCC(C(=O)N2CCC2c2ccccc2)CC1 (stereo not given)	·	69%	·	·	·	·
COC(=O)Nc1nc2ccc(C(=O)c3ccc(F)cc3)cc2[nH]1	·	-9%[57.4 µM]	·	·	·	·
Cc1ccc(NC(=O)C2CCCN(S(=O)(=O)c3cccs3)C2)cc1 (stereo not given)	0%	-4%	?	?	-3%	-5
Cc1cccc(Nc2nc(N3CCCC3)nc(N3CCCC3)n2)c1	7%	?	-30%	?	9%	-26
Cc1nc(SCC(=O)NCc2ccco2)[nH]c(=O)c1C	-20%	4%	-20%	23µM*	?	39
CCc1ccc2ncc3c(-c4ccccc4)nn(-c4ccccc4)c3c2c1	·	-5%	13µM*	?	·	·
C(=N\N=C(c1ccccc1)c1ccccc1)/c1ccncc1	·	-15%	·	·	·	·
CC(C)CNC(=O)C1COC2(CCCCC2)N1C(=O)c1cccc([N+](=O)[O-])c1 (stereo not given)	·	10%	·	·	·	·
O=C(Nc1ccc(C(=O)OC[C@@H]2CCCN3CCCC[C@H]23)cc1)c1cccc(Br)c1	-6%	-9%	18µM*	?	-11%	-6
CC(C)c1nc(C#N)c(NCC(c2cccs2)N2CCOCC2)o1 (stereo not given)	·	11%	·	·	·	·
C/C(=N\NC(=O)C(N)=O)c1cccc([N+](=O)[O-])c1	9%	0%	4%	-29%	10%	0
Cc1sc(NC(=O)c2cc(-c3ccc(Cl)cc3)nc3ccccc23)c(C(N)=O)c1C	-12%	?	10µM*	8.2µM*	-13%	7
Nc1ncnc2c1ncn2C1OC(CO)C(O)C1N (stereo not given)	0%	13%	?	-24%	9%	12
CC1(COCC2CC2)COc2ccc(C(=O)Nc3ccccc3)cc2N1 (stereo not given)	·	8%[176 µM]	·	·	·	·
O=C(NCc1cccs1)c1ccc2sc(COCCO)nc2c1	7%	5%	-20%	-5%	27%	6
COc1ccc2[nH]cc(CCNc3ncnc4ccc(-c5ccc6c(c5)OCO6)cc34)c2c1	·	-23%	16µM*	?	·	·
c1ccc(CNc2nc(CN3CCOCC3)nc3scc(-c4ccccc4)c23)cc1	-3%	5%	-25%	3%	0%	16
CS(=O)(=O)N1CCCN(C(=O)CN2CCCC2=O)CCNC(=O)CC1c1ccccc1 (stereo not given)	·	40%	·	·	·	·
O=C1Nc2ccccc2C12CN(S(=O)(=O)c1cccs1)C2	·	5%[6.33 µM]	·	·	·	·
COc1ccc(S(=O)(=O)N2CCCCC2)cc1NC(=O)c1ccc([N+](=O)[O-])o1	-6%	-4%	21µM*	15µM*	7%	·
Cc1cccc(OCCN2CSC(=S)N(C)C2)c1	?	0%	3.3µM*	4.6µM*	18µM*	-96*
SMILES	HT1080 IDH1KD tx	ALOX12 inh	TDP1 cell noCPT	TDP1 cell CPT	HT1080NT lethal	IL-1B inflam inh
CCCn1c2ccccc2c2nnc(SCC(=O)Nc3ncccn3)nc21	-16%	0%	?	26µM*	-5%	1
CC(=O)Oc1ccc(C(c2ccc(OC(C)=O)cc2)c2ccccn2)cc1	?	13%	15µM*	?	?	-77*
CCOC(=O)C1CCCN(C(=S)Nc2ccc(S(=O)(=O)N3CCOCC3)cc2)C1 (stereo not given)	-10%	-5%	16µM*	?	0%	-7
COc1ccc(NC(=O)CSC2=C(C#N)C(c3ccco3)C(C(=O)Nc3nc4ccccc4s3)=C(C)N2)cc1 (stereo not given)	-18%	403%	?	?	-22%	32
CCOCCCNC(=O)c1[nH]c2cc(OC)ccc2c1Sc1ccccc1	·	-17%	-4%	-25%	·	·
Cc1ccc(C(=O)Nc2ccc3oc(C)nc3c2)c(C)c1	·	11%	·	·	·	·
CCCOc1ccc2nc(NC(=O)OC)[nH]c2c1	·	0%	0.15µM*	0.094µM*	·	·
CN1C(=O)c2cccn2CC1C(=O)Nc1ccc(N2CCOCC2)cc1 (stereo not given)	·	26%	·	·	·	·
Cc1ccccc1-n1nc(C)c([C@H]2C=C[C@@H](OC(=O)NC(C)C)C2)c1C	·	55%[176 µM]	·	·	·	·
Cc1ccc(N(C(=O)Cn2nnc(-c3ccc(C)o3)n2)C(C(=O)NC2CCCC2)c2ccco2)cc1 (stereo not given)	?	0%	13µM*	?	?	6
Cc1cc(NCCCCCCCNc2cc(C)nc3cc([N+](=O)[O-])ccc23)c2ccc([N+](=O)[O-])cc2n1	?	?	1.3µM*	1.6µM*	?	-103*
COc1ccc(-c2oc3ncn(CCN4CCOCC4)c(=N)c3c2-c2ccc(OC)cc2)cc1	?	0%	13µM*	16µM*	?	-53*
S=C(NCc1ccccc1)NCc1cccc(Cl)c1	-12%	?	0%	1%	-20%	-14
COc1ccc(Nc2oc(-c3ccc(Cl)cc3)nc2C#N)cc1	?	?	2.9µM*	6.5µM*	?	-15

High-throughput results from PubChem BioAssay.
